Among the data in PubChem BioAssay (EPA / NIEHS) are outcome and AC50 values, retold here.

Assay [1] can be described thus: ATG_TAL_CIS: Attagene CIS-FACTORIAL HepG2 Assay for human TAL Basal Promoter (AID 2282966; active = hit-call score of the fitted dose curve at least 0.9, where 1 is the maximum; inactive = score below 0.9;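 also: background control endpoint measuring basal TAL promoter reporter mRNA not a specific factor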). The note with it: HepG2 Attagene cis-factorial TAL promoter reporter; actives raise or lower the signal. Put shortly: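 Steps: transfect HepG2 with multiple reporter transcription units; dose 24 h; isolate RNA, reverse-transcribe, PCR-amplify, label with 6-FAM, digest with HpaI; resolve by capillary electrophoresis. Bidirectional fitting against DMSO baseline.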

Assay [2] can be described thus: ATG_TGFb_CIS: Attagene CIS-FACTORIAL HepG2 Assay for human Transforming Growth Factor (TGF) (AID 2282967; active = hit-call score of the fitted dose curve at least 0.9, where 1 is the maximum; inactive = score below 0.9). The following applies: HepG2 Attagene CIS TGFb reporter, mRNA transcription; actives raise or lower the signal. Put shortly: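 After a 24-hour incubation with compound, transfected HepG2 cells were lysed for RNA; reporter cDNA was amplified, fluorescently end-labeled and separated by CE. DMSO served as baseline for bidirectional fits.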

Assay [3] is described as follows: ATG_VDRE_CIS: Attagene CIS-FACTORIAL HepG2 Assay for human Vitamin D Receptor Element (VDRE) (AID 2282968; active = hit-call score of the fitted dose curve at least 0.9, where 1 is the maximum; inactive = score below 0.9). The note with it: HepG2 VDRE cis-reporter transcription, actives raise or lower the signal. Put shortly:
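Reporter mRNA induction, quantified by capillary electrophoresis of fluorescently labelled RT-PCR products, was read 24 h after dosing HepG2 cells carrying transiently transfected cis-regulated reporter units; gain or loss relative to DMSO.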

Assay [4] concerns the target Estrogen receptor (Homo sapiens) (UniProt P03372). In words: ATG_ERa_TRANS: Attagene TRANS-FACTORIAL HepG2 Assay for human Estrogen Receptor alpha (ERa) (AID 2282970). The note with it: HepG2 Attagene TRANS ERa GAL4 reporter, mRNA. Put shortly:
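Multiplexed cell-based reporter format in HepG2: chimeric ERa-Gal4 protein drives GAL4-UAS reporter transcription. Fluorescent reporter mRNA quantified by capillary electrophoresis 24 hours after dosing; endpoint fitted as signal gain against DMSO.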

Assay [5] addresses X-box-binding protein 1 (Homo sapiens) (UniProt P17861). In words: ATG_Xbp1_CIS: Attagene CIS-FACTORIAL HepG2 Assay for human X-box Binding Protein 1 (XBP1) (AID 2282972; active = hit-call score of the fitted dose curve at least 0.9, where 1 is the maximum; inactive = score below 0.9). The following applies: HepG2 XBP1 cis-element reporter, Attagene multiplex; actives raise or lower the signal. Put shortly:
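Fluorescence-labelled cDNA fragments from reporter transcripts, separated by capillary electrophoresis, give the signal. Source: HepG2 cells transfected with promoter-driven reporter units, harvested 24 h post-dose. DMSO served as reference for bidirectional curve fitting.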

The target of assay [6] is Oxysterols receptor LXR-alpha (Homo sapiens) (UniProt Q13133). Briefly: ATG_LXRa_TRANS: Attagene TRANS-FACTORIAL HepG2 Assay for human Liver X Receptor alpha (LXRa) (AID 2282980). The following applies: HepG2 Attagene TRANS reporter, LXRa transactivation. Put shortly:
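In this multiplexed TRANS system, compounds act on HepG2 cells carrying GAL4-UAS reporter units and a receptor-GAL4 fusion for 24 h. Induced reporter RNA is amplified, fluorescently labelled and sized by capillary electrophoresis, with DMSO as baseline.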

The target in assay [7] is Oxysterols receptor LXR-beta (Homo sapiens) (UniProt P55055). In words: ATG_LXRb_TRANS: Attagene TRANS-FACTORIAL HepG2 Assay for human Liver X Receptor beta (LXRb) (AID 2282981). The following applies: HepG2 Attagene TRANS GAL4-LXRb reporter, mRNA. The method, boiled down: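 Transient transfection HepG2 (multiplexed RTUs, GAL4-UAS); NR-Gal4 chimera; 24 h exposure; RNA → RT-PCR → 6-FAM primer extension → HpaI → CE; increase vs DMSO.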
Chain of Oxysterols receptor LXR-beta (Homo sapiens) (P55055 whole entry, looked up, the tested form may be a part): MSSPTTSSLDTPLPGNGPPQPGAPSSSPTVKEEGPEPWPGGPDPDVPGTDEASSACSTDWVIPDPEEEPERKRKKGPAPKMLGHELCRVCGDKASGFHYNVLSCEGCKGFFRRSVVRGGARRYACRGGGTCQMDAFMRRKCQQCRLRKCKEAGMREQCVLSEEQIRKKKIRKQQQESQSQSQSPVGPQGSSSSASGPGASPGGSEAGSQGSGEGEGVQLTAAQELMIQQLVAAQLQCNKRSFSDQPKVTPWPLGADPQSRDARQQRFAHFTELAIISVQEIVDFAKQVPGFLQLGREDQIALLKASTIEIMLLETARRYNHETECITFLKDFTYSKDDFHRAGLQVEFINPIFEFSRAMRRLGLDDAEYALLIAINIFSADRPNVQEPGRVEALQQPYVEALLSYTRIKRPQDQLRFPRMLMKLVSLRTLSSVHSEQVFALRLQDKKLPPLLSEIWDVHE

For assay [8], the target named is Hepatocyte nuclear factor 4-alpha (Homo sapiens) (UniProt P41235). In words: ATG_HNF4a_TRANS: Attagene TRANS-FACTORIAL HepG2 Assay for human Hepatocyte Nuclear Factor 4 alpha (HNF4a) (AID 2282982). The following applies: HepG2 HNF4a transactivation reporter, mRNA readout. Put shortly: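 Readout is fluorescent reporter-transcript fragments resolved by capillary electrophoresis after RT-PCR from HepG2 cells dosed for 24 h. Cells carried transfected GAL4-UAS reporter constructs measuring exogenous NR-GAL4 chimera activity; DMSO served as baseline.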
Chain of Hepatocyte nuclear factor 4-alpha (Homo sapiens) (P41235 whole entry, looked up, the tested form may be a part): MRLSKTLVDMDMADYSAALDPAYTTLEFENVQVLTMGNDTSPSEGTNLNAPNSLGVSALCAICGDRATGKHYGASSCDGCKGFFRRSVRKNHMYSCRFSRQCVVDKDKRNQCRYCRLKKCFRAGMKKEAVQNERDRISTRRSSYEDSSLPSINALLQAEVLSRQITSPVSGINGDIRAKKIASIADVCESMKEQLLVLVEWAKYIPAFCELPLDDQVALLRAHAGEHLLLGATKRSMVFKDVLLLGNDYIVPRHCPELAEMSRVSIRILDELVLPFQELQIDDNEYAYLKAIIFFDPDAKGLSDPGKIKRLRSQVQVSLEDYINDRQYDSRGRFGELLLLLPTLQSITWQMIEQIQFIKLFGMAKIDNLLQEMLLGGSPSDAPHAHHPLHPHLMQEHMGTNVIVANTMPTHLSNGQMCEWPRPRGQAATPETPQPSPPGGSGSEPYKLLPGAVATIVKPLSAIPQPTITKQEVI

A short description of assay [9]: ATG_M_06_TRANS: Attagene TRANS-FACTORIAL HepG2 Assay for M06 Transcription Factor (Internal Marker) (AID 2282983).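 Also: reporter transcript level by RT-PCR then capillary electrophoresis fluorescence.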 The note with it: HepG2 Attagene TRANS M06 internal marker reporter. Put shortly:
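Internal-marker background readout from a multiplexed TRANS reporter system in HepG2; 24 h dosing; mRNA induction quantified by RT-PCR plus capillary electrophoresis fluorescence; DMSO as negative control and baseline.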

The target of assay [10] is Nuclear receptor subfamily 4 group A member 2 (Homo sapiens) (UniProt P43354). In words: ATG_NURR1_TRANS: Attagene TRANS-FACTORIAL HepG2 Assay for human Nuclear Receptor Related Protein 1 (NURR1) (AID 2282985). The following applies: HepG2 Attagene TRANS reporter, mRNA readout. Put shortly:
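Transient transfection of HepG2, human liver cells, with multiple GAL4-UAS reporter transcription units. Cells dosed 24 h, RNA isolated, reverse-transcribed, PCR-amplified, FAM-labelled, HpaI-digested, sized by capillary electrophoresis. DMSO served as negative control.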

Assay [11] addresses Transcriptional activator Myb (Homo sapiens) (UniProt P10242). Briefly: ATG_Myb_CIS: Attagene CIS-FACTORIAL HepG2 Assay for human Myeloblastosis (Myb) Proto-Oncogene Transcription Factor (AID 2282986; active = hit-call score of the fitted dose curve at least 0.9, where 1 is the maximum; inactive = score below 0.9). The note with it: HepG2 Attagene CIS-FACTORIAL Myb reporter transcription; actives raise or lower the signal. The method, boiled down: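 Transiently transfected HepG2 cells carrying a multiplexed cis-promoter reporter set report endogenous Myb activity after 24 h compound exposure. Reporter mRNA is read by RT-PCR with capillary electrophoresis of fluorescent products, fitted bidirectionally against DMSO.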

In assay [12] the target is Nuclear respiratory factor 1 (Homo sapiens) (UniProt Q16656). Briefly: ATG_NRF1_CIS: Attagene CIS-FACTORIAL HepG2 Assay for human Nuclear Respiratory Factor 1 (NRF1) Orphan Gene (AID 2282987; active = hit-call score of the fitted dose curve at least 0.9, where 1 is the maximum; inactive = score below 0.9). The note with it: HepG2 NRF1 cis-element reporter, Attagene multiplex; actives raise or lower the signal. Put shortly: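 HepG2 cells transiently transfected with multiple cis-regulated reporter units, exposed 24 h. Reporter mRNAs measured by RT-PCR, fluorescent labelling, HpaI digestion and capillary electrophoresis; bidirectional fitting against DMSO.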
Chain of Nuclear respiratory factor 1 (Homo sapiens) (Q16656 whole entry, looked up): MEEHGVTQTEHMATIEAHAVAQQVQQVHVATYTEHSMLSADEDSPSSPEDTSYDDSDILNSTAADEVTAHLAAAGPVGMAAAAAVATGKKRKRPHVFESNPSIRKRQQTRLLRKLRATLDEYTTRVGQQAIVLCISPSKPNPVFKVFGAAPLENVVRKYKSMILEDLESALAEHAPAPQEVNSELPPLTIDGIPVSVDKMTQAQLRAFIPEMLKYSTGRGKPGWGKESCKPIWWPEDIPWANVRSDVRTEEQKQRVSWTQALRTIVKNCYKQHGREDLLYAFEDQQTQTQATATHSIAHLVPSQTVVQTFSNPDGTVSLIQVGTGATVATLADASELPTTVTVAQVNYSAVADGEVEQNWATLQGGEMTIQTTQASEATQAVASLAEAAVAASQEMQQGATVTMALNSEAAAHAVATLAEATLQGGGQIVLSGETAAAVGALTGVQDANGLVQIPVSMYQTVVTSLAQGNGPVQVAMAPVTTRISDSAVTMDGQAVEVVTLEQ

A short description of assay [13]: ATG_M_19_TRANS: Attagene TRANS-FACTORIAL HepG2 Assay for M19 Transcription Factor (Internal Marker) (AID 2282974). The following applies: HepG2 Attagene TRANS-FACTORIAL M19 internal marker reporter. Put shortly:
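HepG2 transiently transfected with GAL4-UAS multiplex reporter constructs, exposed 24 h; reporter RNA quantified by RT-PCR, 6-FAM labeling, HpaI digestion and capillary electrophoresis; internal background marker fitted upward versus DMSO.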

Assay [14] can be described thus: ATG_GAL4_TRANS: Attagene TRANS-FACTORIAL HepG2 Assay for GAL4 (Internal Marker) (AID 2282976). The note with it: HepG2 Attagene TRANS GAL4 internal marker reporter. The method, boiled down:
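Liver HepG2 line bearing multiplexed GAL4-UAS reporter constructs; 24 h chemical treatment. Transcripts were quantified as fluorescent fragments on capillary electrophoresis after RT-PCR and HpaI cut, with activity fitted upward from DMSO.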

In assay [15] the target is Glucocorticoid receptor (Homo sapiens) (UniProt P04150). In words: ATG_GR_TRANS: Attagene TRANS-FACTORIAL HepG2 Assay for human Glucocorticoid Receptor (GR) (AID 2282978).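 Also: activators score as hits since higher reporter transcript over DMSO is fitted.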 The note with it: HepG2 Attagene TRANS GR reporter, mRNA transcription. Put shortly:
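HepG2 cells transiently transfected with GAL4-UAS reporter units and exogenous GR-Gal4 chimera, dosed 24 h. Reporter mRNA by RT-PCR, FAM labeling, HpaI digest and capillary electrophoresis; gain-of-signal fit versus DMSO.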

The nature of assay [16]: ATG_M_32_TRANS: Attagene TRANS-FACTORIAL HepG2 Assay for M32 Transcription Factor (Internal Marker) (AID 2282984).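 Also: transcript level of a background control reporter unit measured by RT-PCR and capillary electrophoresis.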 The note with it: HepG2 Attagene TRANS M32 internal marker reporter. The method, boiled down: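 Measures reporter mRNA induction in human HepG2 liver cells after 24 h chemical treatment. Transcripts from transiently transfected GAL4-UAS reporter units are amplified, fluorescently labelled and sized by capillary electrophoresis; gain of signal relative to DMSO.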

Records with an inconclusive call do not appear. Active and inactive are the calls of the source. The calls were made as follows, unless noted: active = hit-call score of the fitted dose curve at least 0.9, where 1 is the maximum; inconclusive = response in the unintended direction; inactive = score below 0.9.

Chain of X-box-binding protein 1 (Homo sapiens) (P17861 whole entry, looked up, the tested form may be a part): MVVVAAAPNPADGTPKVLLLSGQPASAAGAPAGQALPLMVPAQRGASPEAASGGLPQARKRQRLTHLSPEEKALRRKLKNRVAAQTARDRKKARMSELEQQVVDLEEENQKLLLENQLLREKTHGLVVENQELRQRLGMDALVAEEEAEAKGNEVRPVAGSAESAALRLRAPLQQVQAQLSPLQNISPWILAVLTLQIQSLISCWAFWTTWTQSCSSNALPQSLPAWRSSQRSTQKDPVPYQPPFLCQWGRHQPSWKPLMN
Chain of Oxysterols receptor LXR-alpha (Homo sapiens) (Q13133 whole entry, looked up, the tested form may be a part): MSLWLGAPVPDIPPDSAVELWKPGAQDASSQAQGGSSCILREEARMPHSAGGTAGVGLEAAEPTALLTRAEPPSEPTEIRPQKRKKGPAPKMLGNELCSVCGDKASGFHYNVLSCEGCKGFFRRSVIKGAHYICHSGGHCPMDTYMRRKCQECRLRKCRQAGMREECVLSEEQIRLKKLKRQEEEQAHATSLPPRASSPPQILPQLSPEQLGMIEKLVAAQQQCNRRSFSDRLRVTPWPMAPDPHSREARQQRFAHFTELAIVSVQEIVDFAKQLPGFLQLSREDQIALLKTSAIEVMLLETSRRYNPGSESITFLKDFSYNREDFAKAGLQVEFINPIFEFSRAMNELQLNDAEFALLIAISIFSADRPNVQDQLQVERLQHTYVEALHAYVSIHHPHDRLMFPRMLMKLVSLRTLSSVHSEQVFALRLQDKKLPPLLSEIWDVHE
Chain of Glucocorticoid receptor (Homo sapiens) (P04150 whole entry, looked up, the tested form may be a part): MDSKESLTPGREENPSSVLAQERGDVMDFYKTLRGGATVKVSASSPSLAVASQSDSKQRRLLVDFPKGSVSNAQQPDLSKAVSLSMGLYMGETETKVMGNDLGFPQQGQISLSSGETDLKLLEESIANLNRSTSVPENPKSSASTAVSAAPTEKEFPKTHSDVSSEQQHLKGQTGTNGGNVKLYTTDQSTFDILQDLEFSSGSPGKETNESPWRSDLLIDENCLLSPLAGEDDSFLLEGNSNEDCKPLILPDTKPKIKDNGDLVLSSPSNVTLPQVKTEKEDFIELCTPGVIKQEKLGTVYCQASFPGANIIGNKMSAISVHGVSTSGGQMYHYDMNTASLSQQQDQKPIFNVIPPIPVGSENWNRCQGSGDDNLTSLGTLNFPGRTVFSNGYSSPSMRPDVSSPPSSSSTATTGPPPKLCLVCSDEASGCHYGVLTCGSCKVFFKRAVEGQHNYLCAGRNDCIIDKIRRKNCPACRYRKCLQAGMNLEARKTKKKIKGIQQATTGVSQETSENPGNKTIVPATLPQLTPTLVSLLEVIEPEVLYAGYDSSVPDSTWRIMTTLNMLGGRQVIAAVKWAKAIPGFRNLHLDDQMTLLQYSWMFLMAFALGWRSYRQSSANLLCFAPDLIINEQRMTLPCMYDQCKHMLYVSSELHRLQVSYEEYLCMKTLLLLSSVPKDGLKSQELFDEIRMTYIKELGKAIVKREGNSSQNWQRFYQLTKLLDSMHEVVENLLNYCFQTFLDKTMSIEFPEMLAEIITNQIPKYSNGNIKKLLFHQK
Chain of Transcriptional activator Myb (Homo sapiens) (P10242 whole entry, looked up): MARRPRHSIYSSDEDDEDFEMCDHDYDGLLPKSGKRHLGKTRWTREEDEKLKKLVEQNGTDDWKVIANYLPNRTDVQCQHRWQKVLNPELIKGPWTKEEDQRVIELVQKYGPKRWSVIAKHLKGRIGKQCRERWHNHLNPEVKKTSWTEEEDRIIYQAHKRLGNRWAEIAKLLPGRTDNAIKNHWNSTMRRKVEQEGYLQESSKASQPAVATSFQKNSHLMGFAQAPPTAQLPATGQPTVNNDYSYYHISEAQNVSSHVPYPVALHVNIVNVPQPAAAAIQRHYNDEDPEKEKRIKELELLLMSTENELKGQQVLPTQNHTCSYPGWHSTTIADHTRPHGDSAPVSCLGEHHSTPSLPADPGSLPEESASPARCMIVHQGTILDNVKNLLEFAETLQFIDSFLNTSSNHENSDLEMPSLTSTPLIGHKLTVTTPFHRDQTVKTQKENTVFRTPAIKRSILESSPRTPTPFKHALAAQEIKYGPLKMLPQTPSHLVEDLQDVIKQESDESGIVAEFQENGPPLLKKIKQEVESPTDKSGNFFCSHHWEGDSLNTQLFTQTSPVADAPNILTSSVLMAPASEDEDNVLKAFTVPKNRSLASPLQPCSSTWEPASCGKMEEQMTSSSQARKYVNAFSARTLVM
Chain of Estrogen receptor (Homo sapiens) (P03372 whole entry, looked up, the tested form may be a part): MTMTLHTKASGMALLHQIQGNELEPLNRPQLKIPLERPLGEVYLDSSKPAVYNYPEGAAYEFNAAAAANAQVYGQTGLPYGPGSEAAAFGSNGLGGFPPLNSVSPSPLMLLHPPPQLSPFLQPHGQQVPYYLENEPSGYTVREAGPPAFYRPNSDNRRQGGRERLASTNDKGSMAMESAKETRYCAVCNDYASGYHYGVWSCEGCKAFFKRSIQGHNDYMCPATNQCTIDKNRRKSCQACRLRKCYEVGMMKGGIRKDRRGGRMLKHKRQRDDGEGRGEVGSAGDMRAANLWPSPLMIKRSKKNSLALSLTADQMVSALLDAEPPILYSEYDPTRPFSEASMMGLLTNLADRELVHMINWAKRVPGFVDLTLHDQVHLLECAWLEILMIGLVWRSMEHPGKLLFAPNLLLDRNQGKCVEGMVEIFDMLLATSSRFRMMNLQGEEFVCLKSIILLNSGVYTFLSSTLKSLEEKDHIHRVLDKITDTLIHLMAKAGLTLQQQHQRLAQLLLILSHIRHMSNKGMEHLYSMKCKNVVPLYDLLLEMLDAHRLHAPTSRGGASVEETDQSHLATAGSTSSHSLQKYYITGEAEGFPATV
Chain of Nuclear receptor subfamily 4 group A member 2 (Homo sapiens) (P43354 whole entry, looked up, the tested form may be a part): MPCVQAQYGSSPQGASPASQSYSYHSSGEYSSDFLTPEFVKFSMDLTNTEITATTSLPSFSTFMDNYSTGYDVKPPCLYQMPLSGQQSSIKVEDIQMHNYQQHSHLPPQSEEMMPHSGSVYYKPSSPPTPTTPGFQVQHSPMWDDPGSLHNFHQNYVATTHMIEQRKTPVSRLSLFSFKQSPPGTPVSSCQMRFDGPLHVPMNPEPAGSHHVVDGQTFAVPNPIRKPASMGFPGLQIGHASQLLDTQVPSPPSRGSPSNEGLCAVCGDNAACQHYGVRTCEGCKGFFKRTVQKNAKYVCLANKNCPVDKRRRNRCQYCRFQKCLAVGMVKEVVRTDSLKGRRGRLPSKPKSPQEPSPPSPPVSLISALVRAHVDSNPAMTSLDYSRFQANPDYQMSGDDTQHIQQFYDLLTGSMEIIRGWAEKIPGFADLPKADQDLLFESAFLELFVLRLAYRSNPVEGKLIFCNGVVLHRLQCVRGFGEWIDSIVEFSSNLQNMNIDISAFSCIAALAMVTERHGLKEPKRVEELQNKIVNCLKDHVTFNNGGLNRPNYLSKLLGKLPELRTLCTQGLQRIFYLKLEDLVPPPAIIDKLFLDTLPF

With `CC(C)C(C)(C)C(C)(C)C(C)(C)S`, the result in assay [1], in assay [2], in assay [5], in [6], in [7] and in assay [8] was inactive. Further, the result in assay [9], in [10], in [11] and in assay [12] was inactive. In addition, the half-maximal activity concentration (AC50) (in general, the concentration giving half of the maximal activity seen) in assay [3] was 6.65 µM (active); in assay [4], 40.8 µM (active).

As for `CCCCCC=CCC(=O)OC`, the compound was classed as inactive in assay [1], in assay [2], in assay [3], in [5], in [13] and in assay [14]. For the same compound, the result in assay [15], in assay [6], in assay [7], in [8], in assay [10] and in assay [11] was inactive. Also, the outcome in assay [12] was inactive.

Turning to `O=[N+]([O-])c1ccc(Nc2ccc(Nc3ccccc3)c(S(=O)(=O)O)c2)c([N+](=O)[O-])c1`, the compound was classed as inactive in assay [1], in assay [3], in assay [13], in assay [14], in assay [15] and in assay [6]. Further, the outcome in assay [7], in assay [16], in assay [11] and in assay [12] was inactive. Further, the AC50 in assay [2] is 148 µM (active); in assay [5], 172 µM (active).

Turning to `CC(C)OP(=O)(CP(=O)(OC(C)C)OC(C)C)OC(C)C`, the result in assay [1], in assay [2], in assay [3], in assay [4], in assay [5] and in [14] was inactive. Further, the result in [6], in [7], in assay [9], in assay [16], in assay [10] and in assay [11] was inactive. Moreover, the outcome in [12] was inactive.

`CNCCCC12CCC(c3ccccc31)c1ccccc12`: the result in assay [1], in assay [2], in assay [4], in assay [15], in [7] and in assay [8] was inactive. Further, the result in assay [9], in assay [11] and in assay [12] was inactive. The figures for the AC50 in assay [3] and in assay [5] were 15 µM (active) and 14.9 µM (active), respectively.
